14-3-3 PPI = modulators of human 14-3-3 gamma - Raf peptide interaction; inhibition, % at 40 µM; 160,000 tested, 0.19% active; FP, 14-3-3gamma / TMR-pS259-Raf peptide binding; AID 422; in the data active = inhibition above about 30%
Large screens that a line does not name were inactive. The entries come from a sample that favours hits as a whole.

O=[N+]([O-])c1ccc(N2CCCC2)c2ccccc12	none
O=[N+]([O-])c1ccc(Cl)c2nonc12	none
O=[N+]([O-])c1ccc(N2CCCC2)c2nonc12	14-3-3 PPI 200
COc1cccc(C=C2C(=O)NC(=O)NC2=O)c1	none
CCc1ccccc1NC(=O)C(CC)N1C(=O)CN=C(c2ccccc2)c2ccccc21 (stereo not given)	none

Screening results as filed in PubChem BioAssay.
